# High-throughput results deposited in PubChem BioAssay by several laboratories.
# Compounds with a hit are over-represented: about 1.7% of the library has one in this group of screens.
# HTR2A ag – mouse Htr2a agonists via beta-arrestin recruitment, primary screen, cell-based, luminescence; 5-hydroxytryptamine receptor 2A (Mus musculus), P35363; CHO-K1 mHTR2A beta-arrestin complementation; percent of 30 µM serotonin response; activation, % at 7.6 µM; 360,000 compounds, 0.66% hits; AID 624169, 2012;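 active = activation above a run cutoff, the mean activation of all tested compounds plus 3 SD, cut at about 14% in these data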;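 also: 0% = plate median of compound wells and 100% = 30 µM serotonin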
# HDAC3 inh – HDAC3 deacetylase inhibitors, primary screen, biochemical, fluorescence, cell-free homogeneous; AID 2718, 2010; recombinant HDAC3, fluorogenic peptide/trypsin coupled; Histone deacetylase 3 (Homo sapiens), O15379; 320,000 compounds, 0.15% hits; inhibition, % at 8.3 µM; in the data active = inhibition above about 26%, passing the limit was not always enough; inconclusive = no clear call, values can overlap the other calls
# LANA-H2B inh – blockers of LANA interaction with H2A/H2B – biochemical, FP readout, HTS, primary screen; AID 2629, 2010; inhibition, % (test concentration not listed); cell-free LANA-H2A/H2B peptide, fluorescence polarization; 320,000 compounds, 0.6% hits; Protein LANA1 (Human herpesvirus 8 type P (isolate GK18)), Q9QR71; in the data active = inhibition mostly above about 10%, no sharp cut-off; inactive = mostly below about 6.7%
# Target sequence (Q9QR71 whole entry, looked up): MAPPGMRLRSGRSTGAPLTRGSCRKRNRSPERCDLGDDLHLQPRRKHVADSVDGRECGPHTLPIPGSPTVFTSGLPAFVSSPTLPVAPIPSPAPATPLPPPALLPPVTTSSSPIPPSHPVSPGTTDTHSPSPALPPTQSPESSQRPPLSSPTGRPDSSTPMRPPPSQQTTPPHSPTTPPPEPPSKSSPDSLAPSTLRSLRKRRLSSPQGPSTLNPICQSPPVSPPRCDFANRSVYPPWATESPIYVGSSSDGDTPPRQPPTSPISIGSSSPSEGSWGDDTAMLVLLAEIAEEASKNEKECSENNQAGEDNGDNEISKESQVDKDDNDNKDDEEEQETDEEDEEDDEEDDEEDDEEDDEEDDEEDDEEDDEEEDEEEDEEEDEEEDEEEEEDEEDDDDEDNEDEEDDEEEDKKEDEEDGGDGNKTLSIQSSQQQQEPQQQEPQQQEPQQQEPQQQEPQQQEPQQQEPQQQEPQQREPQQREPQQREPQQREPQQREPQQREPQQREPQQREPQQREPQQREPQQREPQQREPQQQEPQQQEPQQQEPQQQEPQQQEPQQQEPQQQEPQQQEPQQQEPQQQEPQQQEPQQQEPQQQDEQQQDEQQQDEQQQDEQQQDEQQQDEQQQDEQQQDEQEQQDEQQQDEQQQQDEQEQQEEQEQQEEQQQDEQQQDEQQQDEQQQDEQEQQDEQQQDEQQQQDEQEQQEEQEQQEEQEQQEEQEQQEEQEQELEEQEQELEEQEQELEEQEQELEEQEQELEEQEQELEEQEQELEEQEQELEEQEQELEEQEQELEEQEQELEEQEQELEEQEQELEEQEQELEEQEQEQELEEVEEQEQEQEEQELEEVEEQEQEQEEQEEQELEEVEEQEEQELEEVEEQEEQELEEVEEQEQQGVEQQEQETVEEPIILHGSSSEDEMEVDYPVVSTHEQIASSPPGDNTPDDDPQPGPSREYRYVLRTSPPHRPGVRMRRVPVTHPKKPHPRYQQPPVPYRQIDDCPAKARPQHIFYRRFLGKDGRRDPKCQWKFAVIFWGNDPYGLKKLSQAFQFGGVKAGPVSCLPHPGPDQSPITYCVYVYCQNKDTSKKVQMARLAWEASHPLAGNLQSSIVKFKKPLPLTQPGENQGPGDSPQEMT
# CTSL1 counter – Fasciola hepatica cathepsin L1 inhibitors, primary screen, counter-screen for PFM18AAP inhibitor project, biochemical, QFRET, fluorogenic peptide substrate; recombinant F. hepatica cathepsin L1, Z-Leu-Arg-MCA fluorescence; inhibition, % at 5.96 µM; 300,000 compounds, 0.49% hits; AID 1906, 2009;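 active = inhibition above the mean of all tested compounds plus 3 SD, set per screening campaign, cut at about 17% in these data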;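 also: 0% = plate median of test compound wells and 100% = 1 µM Z-Phe-Ala-diazomethylketone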
# Active calls of the source: *; ? = inconclusive; nt = no result given; + = active, no number; ! = not confirmed by another sample.
SMILES,HTR2A ag,HDAC3 inh,LANA-H2B inh,CTSL1 counter
CC(C)C(NS(=O)(=O)c1ccc2c(c1)oc(=O)n2C)C(=O)N1CCN(Cc2ccccc2)CC1 (configuration not stated),-0.7,nt,nt,47.0*
COc1ccc(C)c2sc(N(CCCN(C)C)C(=O)c3ccc(S(=O)(=O)N4CCc5ccccc5C4)cc3)nc12,-2.6,4.4,-2.0,1.9
NC(=S)N=Nc1ccc(NN=C(N)N)cc1,-2.7,0.8,7.0,45.9*
Cc1ccc(S(=O)(=O)N(C)C[C@H]2Oc3ccc(NC(=O)Nc4c(C)noc4C)cc3CC(=O)N([C@@H](C)CO)C[C@@H]2C)cc1,4.8,-0.6,1.3,nt
CSCCC(NS(=O)(=O)c1ccc2[nH]c(=O)c(=O)[nH]c2c1)C(=O)O (configuration not stated),6.4,4.3,0.6,-4.4
O=Cc1c[nH]c2ccc(C(=O)c3ccccc3)cc12,1.4,4.7,-1.7,18.1*
Cn1c(=O)cc(OCCCC(=O)NCCN2CCN(c3ccccc3F)CC2)c2ccccc21,-3.6,-0.9,-1.1,-2.6
Cc1onc(C(=O)NCc2cccs2)c1[N+](=O)[O-],-3.2,-5.1,-2.7,4.7
CSCCC(NS(=O)(=O)c1ccc2c(c1)oc(=O)n2C)C(=O)NC1CCN(Cc2ccccc2)CC1 (configuration not stated),4.7,-0.7,3.6,41.4*
COc1ccc2[nH]c3c(c2c1)CCN1C(=O)C(CC(=O)NC(C)(C)C)C[C@H](C(=O)N2CCCCC2)[C@@]31CCc1ccccc1 (some centres not stated),1.4,nt,nt,nt
CC(C)OC(=O)C(C)(C)Oc1ccc(C(=O)c2ccc(Cl)cc2)cc1,-5.1,14.8,35.4*!,2.0
N=c1sccn1CC(=O)Nc1ccccc1-c1ccccc1,1.5,-2.8,5.9,1.9
Cc1c(NC(=O)Nc2cccs2)cccc1[N+](=O)[O-],0.0,8.9,-10.0,16.8*
COc1cc(OC)cc(C(=O)N[C@H](C(=O)OCC(=O)c2ccc(C)c([N+](=O)[O-])c2)C(C)C)c1,1.1,-5.0,-1.3,nt
O=C(C1CC=CCC1)N1CCCCCC1 (configuration not stated),9.5,nt,nt,nt
COc1cccc(CCC(=O)O)c1OC,0.2,2.5,2.8,18.6*
CN(C)c1ccc(NC(=O)Nc2ccc3c(c2)c(=O)n(C)n3Cc2ccc(Cl)cc2)cc1,-0.3,nt,nt,nt
CN1CCC(=C2c3ccccc3C(O)c3ccccc32)CC1 (configuration not stated),-6.7,-2.4,0.4,-4.6
CC(C)(C)c1ccc(Cn2c(=O)cnc3ccccc32)cc1,-9.3,-0.7,16.8*,-0.7
Cc1cc(C)nc(SCC(=O)NNC(=O)c2cccs2)n1,5.2,-1.1,-4.3,1.6
CCOC(=O)C1=C(C)OC2(O)c3ccccc3C(=O)C12O (configuration not stated),2.1,0.8,-2.9,58.6*
O=C(O)c1cc(N/N=C/c2ccc(N3CCOCC3)s2)ccc1Cl,8.3,nt,nt,5.5
Nc1ccccc1C(=O)NCC1(c2ccccc2)CCCC1,2.0,-16.5,-1.4,17.9*
O=C1OC(c2ccccc2)=NC12CC2c1ccc(Cl)cc1 (configuration not stated),1.5,1.4,-6.9,20.8*
CCc1ccc(NC(=O)c2ccc(NC3=NC4CS(=O)(=O)CC4S3)cc2)cc1 (configuration not stated),9.7,-2.3,4.9,-1.4
SMILES,HTR2A ag,HDAC3 inh,LANA-H2B inh,CTSL1 counter
O=C(c1cccc2ccccc12)N1CCCCC1,5.7,-0.4,11.2*,-5.7
CCOC(=O)C1=C(C)NC(C)=C(C(=O)OCC)C1C(=O)OCC(=O)N(C)C1CCS(=O)(=O)C1 (configuration not stated),-2.9,-1.4,19.6*,0.4
Cc1cc(NC(=O)c2ccc([N+](=O)[O-])cc2Cl)no1,4.2,-1.3,-2.9,-1.4
Cc1ccc(S(=O)(=O)N2CCOC2CNC(=O)C(=O)NCCc2c[nH]c3ccccc23)cc1 (configuration not stated),1.7,-0.4,42.1*,-0.6
Cc1ccsc1C=Nc1ccc(O)cc1,8.4,-1.1,-0.5,102.3*
CN(C#N)c1nc(N2CCOCC2)nc(N2CCOCC2)n1,-2.0,-1.7,41.2*,1.4
COc1ccc(NC(=O)CCc2ccccc2)cc1NC(=O)c1ccco1,-1.7,1.2,28.2*,2.5
CCc1ccc(S(=O)(=O)/N=C2\C=C(Nc3ccc(O)cc3)C(=O)c3ccccc32)cc1,-20.0,13.0,0.7,63.4*
CCN(CC)C(=O)c1csc([C@@H]2O[C@H](CO)[C@H](O)[C@H](O)[C@H]2O)n1,-3.7,nt,nt,nt
NS(=O)(=O)c1cccc(NC(=O)CC(NC(=O)c2ccccc2Cl)c2ccccc2)c1 (configuration not stated),-7.4,-1.7,-1.5,0.0
CC(=O)Nc1ccccc1NS(=O)(=O)c1cccc([N+](=O)[O-])c1,2.3,4.1,-1.5,19.0*
COC(=O)CCC(=O)Nc1sc(Cc2ccccc2)c(C)c1C(N)=O,-0.9,0.6,21.6*,1.5
COc1ccccc1Nc1nnc(C)c(=O)[nH]1,-0.1,-10.3,4.7,-1.8
CC1(C)CC2CC(C)(CN2C(=O)COC(=O)CNC(=O)c2ccc(Cl)c(Cl)c2)C1 (configuration not stated),4.7,0.8,-2.3,26.9*
O=C(CN(C(=O)c1csnn1)c1ccccc1C(F)(F)F)NCc1ccccc1,-3.3,-0.4,4.3,0.2
CCCCn1c(N)c(N(CC(C)C)C(=O)CCC2CCCCC2)c(=O)[nH]c1=O,0.5,-2.8,0.8,-2.3
COc1ccc(C)cc1NCC(=O)Nc1ccc(C(C)(C)C)cc1,0.8,5.4,-3.0,-2.0
CC(C)CC(NC(=O)C(NC(=O)OC(C)(C)C)C(C)C)C(=O)N1CCCC1C(N)=O (configuration not stated),0.7,1.2,3.2,18.4*
C[C@H](NC(=O)c1ccccc1Cl)C(=O)OCc1cn2cc(Cl)ccc2n1,7.1,-2.0,14.6*,-4.4
O=C(OCCN1C(=O)c2cccc3c(N4CCOCC4)ccc(c23)C1=O)c1ccc(Cl)cc1,-1.3,-9.7,12.0*,8.3
COC(=O)C1=C(C)NC(C)=C(C(=O)OC)C1C1CC=CCC1 (configuration not stated),0.6,1.1,8.1*,1.0
C#CCOCCOCCOCCNc1nc(N2CCN(C(=O)[C@H]([C@@H](C)CC)n3cc([C@@H](N)Cc4ccc(O)cc4)nn3)CC2)nc(N2CCN(C(=O)[C@H](Cc3cc4ccccc4[nH]3)n3cc([C@@H](N)CC(C)C)nn3)CC2)n1,-8.3,10.6,-4.5,50.7*
NC(=S)Nc1ccc(S(=O)(=O)c2ccc(NC(N)=S)cc2)cc1,-0.4,-0.1,-5.2,-1.0
Cc1ccccc1NC(=O)CN1C(=O)COc2ccc(S(=O)(=O)N3CCCC3)cc21,5.5,-3.6,13.8*,2.6
CC(=O)Nc1ccc2nc(SCC(=O)N3CCOCC3)sc2c1,-1.9,2.5,-6.2,-3.5
COc1ccc(OC)c(-c2oc3ccccc3c(=O)c2O)c1,3.0,2.0,3.4*,-1.4
